ASM inhibitor: Inhibitors of Secretory Acid Sphingomyelinase (S-ASM): qHTS | Sphingomyelin phosphodiesterase (Homo sapiens), P17405 | Potency, µM (series often up to 57.5 µM), for the others: at the top dose activity change, negative = inhibition, hits mostly inhibitors | actives 0.006% (n = 340,000) | placental ASM, HMU-PC fluorogenic substrate, 60 min; note: potency is the fitted concentration of half-maximal effect
Target sequence (P17405 47-631 limits assumed): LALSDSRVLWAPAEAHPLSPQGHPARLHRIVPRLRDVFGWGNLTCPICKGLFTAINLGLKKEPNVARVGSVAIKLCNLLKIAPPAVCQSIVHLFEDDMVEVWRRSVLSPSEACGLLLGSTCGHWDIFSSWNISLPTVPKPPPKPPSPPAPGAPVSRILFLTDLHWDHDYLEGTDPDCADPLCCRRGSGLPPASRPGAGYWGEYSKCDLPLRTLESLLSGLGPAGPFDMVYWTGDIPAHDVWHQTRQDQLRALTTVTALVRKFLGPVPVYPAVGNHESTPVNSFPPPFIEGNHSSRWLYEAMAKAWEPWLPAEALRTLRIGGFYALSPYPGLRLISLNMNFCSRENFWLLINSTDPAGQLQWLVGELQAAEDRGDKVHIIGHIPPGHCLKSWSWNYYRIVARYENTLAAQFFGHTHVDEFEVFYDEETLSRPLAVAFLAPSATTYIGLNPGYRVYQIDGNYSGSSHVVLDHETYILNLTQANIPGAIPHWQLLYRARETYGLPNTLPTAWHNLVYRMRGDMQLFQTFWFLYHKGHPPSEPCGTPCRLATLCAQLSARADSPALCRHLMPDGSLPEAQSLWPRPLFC
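Fluorogenic HMU-PC substrate (9 uM final) is turned over by placental ASM in 60 min at 37 C after a 10 min compound preincubation. Reaction ended by alkaline stop (pH 10), with fluorescence read at 386/447 nm.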
HepG2 tox: qHTS for Inhibitors of TGF-b: Cytotox Counterscreen. HepG2 CAGA-GFP viability, ATP luminescence, 18 h. Potency, µM (series often up to 46.1 µM), without a hit: at the highest dose activity change, negative = cytotoxicity, usual class: cytotoxic. actives 0.76% (n = 410,000). AID 588856, 2011; note: potency is the fitted concentration of half-maximal effect
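CellTiter-Glo luminescence gave cytotoxicity after 18 hours at 37 degrees C. The cells were HepG2 CAGA-GFP in 1% FBS DMEM, stimulated with 500 pg/mL TGF-beta after compound addition. %Activity was normalised to no-cell wells (complete cell-killing) and DMSO (no toxicity), and curves were fitted and classified.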
TDP1 cell noCPT: qHTS for Inhibitors of human tyrosyl-DNA phosphodiesterase 1 (TDP1): qHTS in cells in absence of CPT; DT40 Tdp1-/- hTDP1 cells, no CPT, ATP luminescence, 48 h; Potency, µM (top dose mostly 46.2 µM), without a hit: at the top dose activity change, negative = growth inhibition, hits mostly inhibitors; actives 15% (n = 420,000); note: potency is the fitted concentration of half-maximal effect; % is set by controls: 0 for no effect and ±100 for the full control effect; nearly all actives have a fitted effect of over 55% in size
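Seeded 400 DT40-hTDP1 cells/well (vehicle DMSO, no 20 nM CPT); pinned compounds; ≥48 hr at 37 °C; CellTiter-Glo luminescence as viability measure.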
DT40 TDP1 CPT: qHTS for Inhibitors of human tyrosyl-DNA phosphodiesterase 1 (TDP1): qHTS in cells in presence of CPT; actives 12% (n = 420,000); chicken DT40 Tdp1-/-;hTDP1 cells + 20 nM CPT, ATP luminescence, 48 h; Potency, µM (top dose mostly 46.2 µM), inactives show top-dose activity change, negative = growth inhibition, hits mostly inhibitors; note: potency is the fitted concentration of half-maximal effect; % is set by controls: 0 for no effect and ±100 for the full control effect; nearly all actives have a fitted effect of over 55% in size
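Chicken DT40 Tdp1-/- cells stably complemented with human TDP1 were seeded at 400 cells/well in medium containing 20 nM camptothecin, exposed to pin-transferred compounds, and grown at 37 °C for at least 48 hr. Viability was read as ATP luminescence.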
TGFb inhibitor: qHTS for Inhibitors of TGF-b | AID 588855, 2011 | HepG2 CAGA-GFP TGF-b/SMAD3 reporter, GFP fluorescence, 18 h; TGF-beta stimulated, 500 pg/mL final | actives 1.2% (n = 410,000) | Potency, µM (highest dose often 46.1 µM), for inactives: at the top dose activity, negative = inhibition, most hits filed as inhibitors; note: potency is the fitted concentration of half-maximal effect; % is set by controls: 0 for no effect and ±100 for the full control effect; nearly all actives have a fitted effect of over 65% in size
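First, reporter cells (HEPG2 CAGA-GFP) rested 2 h at 37 degrees C. Next, compounds were pinned in and TGF-beta added to 500 pg/mL final. After 18 h, GFP was imaged per cell and summed per well.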
IL1B secr inh: qHTS for Inhibitors of Inflammasome Signaling: IL-1-beta AlphaLISA Primary Screen; activity change, % at 57.5 µM; AID 743279, 2014; THP-1 LPS/ATP IL-1B secretion, AlphaLISA, 16 h; hits give low values; actives 4.7% (n = 360,000); in the data active = activity change below about -50%; inconclusive = mostly about -30% to -49%; note: % is set by controls: 0 for no effect and ±100 for the full control effect
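Secreted IL-1B measured by AlphaLISA bead assay after 16 h compound exposure of THP-1 cells; compounds (final up to 57.5 uM) added 1 h before LPS (250 ng/mL) and ATP (1.25 mM) stimulation; lower signal means less secretion.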
* hit, by the source's call; [ ] = dose if it differs, or a comment. Rows were chosen to be rich in hits. Some 19% of all compounds tested hit in one or more screens of this group. Unless noted, calls come from the whole dose curve; as a rule, active = well fitted curve in the direction sought with a large enough effect; inconclusive = small, poorly fitted or top-dose-only effect, or another doubt; inactive = no such curve, though single readings can be large; an effect the other way counts as inactive or inconclusive.

Screening CCCNC(=O)C(Cc1ccc(F)cc1)NC(=O)c1ccc(C#N)cc1 (configuration not stated) returned ASM inhibitor -0.7%, HepG2 tox -0.5%, TDP1 cell noCPT -18.5%, DT40 TDP1 CPT -19.2%, TGFb inhibitor 11.9% and IL1B secr inh 18.4.
CCC(CC)c1nn2c(=O)cc(COc3ccc(NC(=O)c4ccccc4C)cc3)nc2s1 was read as HepG2 tox 1.7%, TDP1 cell noCPT 2.31µM*, DT40 TDP1 CPT inconclusive and TGFb inhibitor -15.1%.
`CCCCCC(=O)N/N=C/c1ccc([N+](=O)[O-])o1` gave ASM inhibitor -8.9%, HepG2 tox 10µM*, TDP1 cell noCPT inconclusive, DT40 TDP1 CPT 11.2µM*, TGFb inhibitor inconclusive and IL1B secr inh 20.7.
For CCc1ccc(C(=O)NC(CCSC)C(=O)OC)cc1 (configuration not stated) the results were ASM inhibitor -1.5%, HepG2 tox 24.6%, TDP1 cell noCPT 0.4%, DT40 TDP1 CPT -4.1%, TGFb inhibitor -19.3% and IL1B secr inh -1.0.
CCOc1ccc(NC(=O)Nc2ccc(Cc3ccncc3)cc2)cc1 was read as ASM inhibitor -1.2%, HepG2 tox -51.8%, TDP1 cell noCPT inconclusive, DT40 TDP1 CPT -28.3%, TGFb inhibitor 0.0% and IL1B secr inh -4.9.
For COc1ccc(CCN2C(=S)NC3CC2(C)Oc2ccc([N+](=O)[O-])cc23)cc1OC (configuration not stated) the results were ASM inhibitor -6.8%, HepG2 tox -8.0%, TDP1 cell noCPT 14.6µM*, DT40 TDP1 CPT 10.3µM*, TGFb inhibitor 6.4% and IL1B secr inh -20.7.
`O=C(Nc1nnc(-c2cccs2)o1)c1cccc(C(F)(F)F)c1` gave ASM inhibitor -4.7%, HepG2 tox -17.9%, TDP1 cell noCPT 5.17µM*, DT40 TDP1 CPT 5.17µM*, TGFb inhibitor inconclusive and IL1B secr inh 72.7.
`Cc1ccc(C)c(-c2nnc(NC(=O)Cc3ccc(F)cc3)o2)c1` gave ASM inhibitor -0.6%, HepG2 tox -18.5%, TDP1 cell noCPT 10.3µM*, DT40 TDP1 CPT 11.6µM*, TGFb inhibitor -3.1% and IL1B secr inh -10.6.
For CCCCCC1CCC(c2n[nH]c(=S)n2C)CC1 (configuration not stated) the results were ASM inhibitor -1.9%, HepG2 tox 3.1%, TDP1 cell noCPT 2.91µM*, DT40 TDP1 CPT 7.31µM*, TGFb inhibitor -9.4% and IL1B secr inh 3.7.
Screening COc1ccc(OC)c(CNC(=O)C2CCN(S(=O)(=O)c3cn(C)cn3)CC2)c1 returned HepG2 tox -0.6%, TDP1 cell noCPT 2.4%, DT40 TDP1 CPT -11.2% and TGFb inhibitor 13.5%.
Screening Cc1cccc(CN2C[C@H](Sc3ccccn3)C[C@H]2C(=O)Nc2ccc3sc(C)nc3c2)c1 returned TDP1 cell noCPT -19.7% and DT40 TDP1 CPT 1.5%[9.04 µM].
O=S(=O)(Nc1ccc(Cl)cn1)c1cccs1 was read as ASM inhibitor -3.7%, HepG2 tox 1.2%, TDP1 cell noCPT -2.6%, DT40 TDP1 CPT 13.1%, TGFb inhibitor 6.4% and IL1B secr inh 35.4.
`CCn1c(C(=O)N2CCC(C(=O)NCc3ccc(OC)cc3)CC2)cc2sccc21` gave ASM inhibitor -3.9%, HepG2 tox -7.5%, TDP1 cell noCPT -14.9%, DT40 TDP1 CPT inconclusive, TGFb inhibitor 2.9% and IL1B secr inh 6.3.
CSc1cccc(NC(=O)/C=C/c2cccc(Cl)c2)c1 was read as ASM inhibitor -10.5%, HepG2 tox -22.0%, TDP1 cell noCPT inconclusive, DT40 TDP1 CPT inconclusive, TGFb inhibitor inconclusive and IL1B secr inh inconclusive.
`Cc1ccnc(NS(=O)(=O)c2ccc(N)cc2)n1` gave ASM inhibitor 1.0%, HepG2 tox 4.3%, TDP1 cell noCPT 2.3%, DT40 TDP1 CPT 1.3%, TGFb inhibitor 21.3% and IL1B secr inh 0.0.
`CCc1cnc2c(c1SC(C(C)=O)C(=O)N(C)C)c(=O)n(C)c(=O)n2C` (configuration not stated) gave HepG2 tox 3.0%, TDP1 cell noCPT inconclusive, DT40 TDP1 CPT 23.1µM* and TGFb inhibitor 0.0%.
For O=C1CCc2cc(-c3csc(-c4ccc(O)cc4)n3)ccc2N1 the results were HepG2 tox -43.3%, TDP1 cell noCPT 3.16µM*, DT40 TDP1 CPT 11.2µM* and TGFb inhibitor -18.4%.
Screening CCc1cc(CNC(=O)CC2C(=O)NCCN2Cc2ccc(-c3ccccc3)cc2)on1 (configuration not stated) returned ASM inhibitor -1.5%, HepG2 tox -5.8%, TDP1 cell noCPT inconclusive, DT40 TDP1 CPT -13.9%, TGFb inhibitor -1.2% and IL1B secr inh 11.3.
For COC1=CC(=O)C(C(=O)c2ccccc2)=CC1=O the results were TDP1 cell noCPT 5.8µM* and DT40 TDP1 CPT inconclusive.
For Cc1nnsc1S(=O)c1ccc(F)cc1 (configuration not stated) the results were ASM inhibitor 3.6%, HepG2 tox 1.7%, TDP1 cell noCPT 14.6%, DT40 TDP1 CPT -8.5%, TGFb inhibitor -0.4% and IL1B secr inh -50.3*.
`COc1ccccc1C1CCN(Cc2cccc3ccccc23)CC1` gave ASM inhibitor -0.4%, HepG2 tox -43.8%, TDP1 cell noCPT 16.4µM*, DT40 TDP1 CPT inconclusive, TGFb inhibitor -22.6% and IL1B secr inh 10.4.
`CC(NC(=O)c1ccco1)C(c1cccs1)N1CCN(c2ccc(F)cc2)CC1` (configuration not stated) gave ASM inhibitor 1.3%, HepG2 tox -9.0%, TDP1 cell noCPT 23.1µM*, DT40 TDP1 CPT 18.4µM*, TGFb inhibitor -17.8% and IL1B secr inh -72.3*.
COc1ccc(-c2noc(CN(C)CCC3CCCCO3)n2)cc1 (configuration not stated) was read as ASM inhibitor -0.1%, HepG2 tox -92.1%, TDP1 cell noCPT inconclusive, DT40 TDP1 CPT -6.7%, TGFb inhibitor -10.1% and IL1B secr inh 6.6.
For O=C(Nc1ccc(-c2nc3cc(NC(=O)c4cccs4)ccc3o2)cc1)c1cccs1 the results were ASM inhibitor 45.8%, HepG2 tox 2.3%, TDP1 cell noCPT 12.6µM*, DT40 TDP1 CPT 11.2µM*, TGFb inhibitor 3.1% and IL1B secr inh 4.2.

Screening results (PubChem)
